High-throughput results deposited in PubChem BioAssay by several laboratories.
Rows were chosen to be rich in hits. Some 2.9% of all compounds tested hit in one or more screens of this group.
dFosB activator: activators of delta FosB homodimer, primary screen, biochemical, fluorescence polarization, TAMRA-CDK5 oligo, single point; Protein FosB (Mus musculus), P13346; purified delta FosB; percent of positive-control signal above neutral wells; activation, % at 25 µM; 340,000 compounds, 0.99% hits; AID 493131, 2011;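 active = mean activation above about 17%, with every replicate also reaching it, limit read from the data, passing the limit was not always enough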
MEKK3 PB1 HTS: modulators of MEKK3-MEK5 PB1 binding, primary screen, biochemical, wildtype MEKK3, multiplex bead flow cytometry, Alexa488-MEK5. 290,000 compounds, 1.4% hits. binding response (% of control), % at 10 µM. AID 1529, 2009. bead-based flow cytometry, Alexa488-MEK5 binding to MEKK3; actives lie on both sides; 0 = blocked by unlabeled MEK5, 100 = vehicle;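 active = binding response more than 3 SD above or below the average of its plate-row segment, actives on both sides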;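 note: Alexa488 bead fluorescence after subtracting the streptavidin-only scavenger bead signal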
Target sequence (Q99759 whole entry, looked up): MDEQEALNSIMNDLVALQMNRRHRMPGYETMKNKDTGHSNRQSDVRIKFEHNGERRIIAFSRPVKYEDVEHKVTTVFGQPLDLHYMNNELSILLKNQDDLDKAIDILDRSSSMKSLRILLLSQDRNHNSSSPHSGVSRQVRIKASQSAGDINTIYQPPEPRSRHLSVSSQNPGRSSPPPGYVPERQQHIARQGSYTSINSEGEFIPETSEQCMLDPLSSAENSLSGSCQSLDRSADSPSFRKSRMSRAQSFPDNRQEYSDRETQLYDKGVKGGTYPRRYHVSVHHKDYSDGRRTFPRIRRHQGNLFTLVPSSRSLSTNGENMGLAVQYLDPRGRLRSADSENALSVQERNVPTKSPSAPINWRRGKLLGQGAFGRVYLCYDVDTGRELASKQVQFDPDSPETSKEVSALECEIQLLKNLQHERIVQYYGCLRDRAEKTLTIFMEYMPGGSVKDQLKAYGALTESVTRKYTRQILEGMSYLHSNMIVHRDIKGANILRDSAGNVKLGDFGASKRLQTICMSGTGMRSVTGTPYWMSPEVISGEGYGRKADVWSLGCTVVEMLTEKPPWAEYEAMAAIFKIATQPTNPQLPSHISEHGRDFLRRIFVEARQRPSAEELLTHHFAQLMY
MEKK2wt PB1 HTS: modulators of MEK5 binding to wildtype MEKK2, primary screen, biochemical, multiplex bead flow cytometry, Alexa488-MEK5 | Mitogen-activated protein kinase kinase kinase 2 (Homo sapiens), Q9Y2U5 | Alexa488-MEK5 binding to MEKK2 WT; actives lie on both sides | binding response (% of control), % at 10 µM | 290,000 compounds, 1.1% hits | AID 1531, 2009; in the data active = binding response below about 67% or above about 130%
DNA FID counter: compounds displacing fluorescent DNA intercalator, primary screen, artefact control for HCV NS3 helicase inhibitor project, biochemical, FID fluorescence | DNA fluorescent intercalator displacement | inhibition, % at 7.9 µM | 290,000 compounds, 0.17% hits; in the data active = inhibition above about 37%;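 note: 0% = vehicle and 100% = reference compound; higher means more ethidium bromide displaced from hairpin DNA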
MEKK2 mut-MEK5: MEK5 binding signal on mutant MEKK2 PB1, primary screen, biochemical, multiplex bead flow cytometry, Alexa488-MEK5 | Alexa488-MEK5 binding to MEKK2 mutant | percent response, % at 10 µM | 290,000 compounds, 0.35% hits | AID 1530, 2009; in the data active = percent response above about 24%, passing the limit was not always enough
MEKK2wt confirm: modulators of MEK5 binding to wildtype MEKK2, confirmation, biochemical, single concentration, multiplex bead flow cytometry; shares compounds with MEKK3 PB1 HTS; Alexa488-MEK5 binding to MEKK2 WT; actives lie on both sides; binding response (% of control), % at 10 µM; 5,900 compounds, 2.4% hits; AID 1892, 2009; in the data active = binding response below about 16% or above about 210%; inactive = in between
MEKK2mut confirm: mutant MEKK2 PB1-MEK5 binding signal retest – biochemical, single concentration, multiplex bead flow cytometry, confirmation | shares compounds with MEKK3 PB1 HTS | Alexa488-MEK5 binding to MEKK2 mutant | percent response, % at 10 µM | 5,900 compounds, 2% hits; in the data active = percent response mostly above about 71%, no sharp cut-off; inactive = mostly below about 38%;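 note: higher means compound restores mutant binding toward wildtype level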
MEKK3-MEK5 inh: MEKK3 wild-type PB1 binding to MEK5, inhibitors, confirmation, biochemical, bead multiplex flow cytometry, single concentration, wildtype. shares compounds with MEKK3 PB1 HTS. Alexa488-MEK5 binding to MEKK3; stronger effect = lower value. binding response (% of control), % at 10 µM. 5,900 compounds, 1.8% hits;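 active = binding response below 72% of control, or above a set upper limit, though filed actives all read lower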;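 note: 100% = DMSO only wells and 0% = binding blocked by excess unlabeled MEK5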
* hit, by the source's call; . = not tested or not shown; [ ] = another dose, or the depositor's remark.

SMILES	dFosB activator	MEKK3 PB1 HTS	MEKK2wt PB1 HTS	DNA FID counter	MEKK2 mut-MEK5	MEKK2wt confirm	MEKK2mut confirm	MEKK3-MEK5 inh
CCN(CC)CCCNC(=O)c1[nH]c2ccccc2c1Sc1ccc(Cl)cc1	11	105	163*	-2	38*	167	46	106
Cc1cccc(C2c3[nH]c4ccccc4c3CCN2Cc2cccn2-c2ncccn2)c1 (configuration not stated)	-3	110	149*	6	30	109	5	102
CC1CC(C)CN(CCCNC(=O)C2CCN(S(=O)(=O)N3CCCCC3)CC2)C1 (configuration not stated)	1	123*	118	17	10	109	15	108
CC(C)(C)C1CCC2(CC1)C(Nc1cccc(C(F)(F)F)c1)=NC(=S)N2CC#N (configuration not stated)	-11	2.0*[inhibitor]	3.0*[inhibitor]	2	-18	99	-1	98
Cc1cccc(NC(=O)CN(C)C(=O)C2CCCC2)c1C	-2	.	.	.	.	.	.	.
Cc1ccc(C(=O)CSc2nnc(-c3ccccc3)o2)cc1	0	1.0*[inhibitor]	-2.0*[inhibitor]	-4	-2	99	0	103
CCCn1c(SCC(=O)Nc2cc(Cl)ccc2Cl)n[nH]c1=O	-9	103	99	-7	0	.	.	.
CC(=O)NC1CCC(OC(=O)Nc2ccccc2)CC1 (configuration not stated)	0	.	.	.	.	.	.	.
OCc1nc2ccccc2n1CC(O)Cn1ccc2ccccc21 (configuration not stated)	0	102	110	-7	16	.	.	.
Cc1ccc(/C=C/S(=O)(=O)NCC(=O)OCC(=O)Nc2c(F)cccc2F)cc1	3	.	.	.	.	.	.	.
O=C(O)CCn1c(SCc2ccccc2)nc2ccccc21	-3	0.0*[inhibitor]	0.0*[inhibitor]	-6	-21	98	-6	98
CCOC(=O)COc1ccc(C2CC(C)=NN2c2ccccc2)cc1 (configuration not stated)	-5	96	84	-21	-16	.	.	.
COc1ccccc1C(=O)NCCC(=O)OCC(=O)Nc1ccc(S(N)(=O)=O)cc1	-7	.	.	.	.	.	.	.
COc1ccc(CNc2cccc3[nH]c(C(F)(F)F)nc23)cc1	-9	101	99	-7	2	.	.	.
Cc1ccc(SCC(=O)NCCSC(C)(C)C)cc1	-8	95	100	-20	-2	.	.	.
Nc1nc2ccc(Cl)cc2o1	7	.	.	.	.	.	.	.
CCOC(=O)N1CCN(C(=O)Cn2nc(C)n3nc(-c4ccc(OC)cc4)cc3c2=O)CC1	-3	92	93	-29	-1	.	.	.
CN(C)c1nc(N/N=C/c2ccccc2O)nc(Nc2ccc(F)cc2)n1	60*	110	140*	-6	23	108	-8	104
C=CCN(c1ccccc1OC)S(=O)(=O)c1cccc(C(=O)OCC(=O)c2c[nH]c3ccccc23)c1	4	138*	119	5	0	115	0	103
Cc1cn(CCC(=O)Nc2ccc(N3CCOCC3)cc2)c2ccccc12	-5	128*	129	-19	27	102	-6	100
Cc1[nH]n(-c2ccccc2)c(=O)c1C=Nc1ccc(S(=O)(=O)N(C)C)cc1	-5	105	103	10	-2	.	.	.
CC(=NNC(=O)Cn1ccc(C(F)(F)F)n1)c1ccc(-n2ccnc2)cc1	-8	.	.	.	.	.	.	.
Cc1c(-c2ccc(Cl)cc2)[n+](=O)c2c(n1[O-])CCCC2	1	104	102	-1	-1	.	.	.
CN(C)C(=O)C(CCN1CCC(O)(c2ccc(Cl)cc2)CC1)(c1ccccc1)c1ccccc1	-4	116	150*	31	12	123	7	103
Cc1cccc(S(=O)(=O)c2c(N)n(-c3ccccc3)c3nc4ccccc4nc23)c1	-19	138*	105	0	0	97	-3	107
SMILES	dFosB activator	MEKK3 PB1 HTS	MEKK2wt PB1 HTS	DNA FID counter	MEKK2 mut-MEK5	MEKK2wt confirm	MEKK2mut confirm	MEKK3-MEK5 inh
CCN(CC)S(=O)(=O)c1cc(C(=O)OCC(=O)Nc2c(F)cccc2F)ccc1F	-5	95	93	-17	-1	.	.	.
CNC(=O)C(=O)Nc1c(C)cc(C)cc1C	3	134*	111	0	1	-1.0*[inhibitor]	-29	0.0*
CCN(CC)CCN(C(=O)c1ccc(Br)s1)c1nc2cc3c(cc2s1)OCCO3	-6	103	138*	7	19	129	26	104
CCOC(=O)c1ccc(N2CCN(c3ccccc3F)CC2)c(NC(=O)Nc2ccccc2)c1	-1	102	30*[inhibitor]	-12	9	106	-2	103
C=CCOc1ccc(/C=C2\N=C(C)OC2=O)cc1OC	-1	61*[inhibitor]	53*[inhibitor]	-5	-6	103	3	101
CC(=O)c1ccc(S(=O)(=O)NCCC(=O)NC2CCN(Cc3ccccc3)CC2)cc1	-4	.	.	.	.	.	.	.
CCCC1O[C@@H]2C[C@H]3[C@@H]4CCC5=CC(=O)C=C[C@]5(C)[C@H]4[C@@H](O)C[C@]3(C)[C@]2(C(=O)CO)O1 (some centres not stated)	-6	70*[inhibitor]	103	-36	2	103	0	103
O=S(=O)(c1ccc2c(c1)OCCO2)N1CCN(c2cccc(Cl)c2)CC1	1	81*[inhibitor]	87	-6	-17	98	-8	101
COCCCNC(=O)c1ccc2c3c(onc13)-c1ccccc1C2=O	-15	96	92	-5	-8	.	.	.
Nn1c(COc2ccc(Cl)cc2)nc2ccccc2c1=O	-14	106	105	-9	0	.	.	.
Cc1nc(NC(=O)c2ccccc2)sc1-c1csc(NCCc2ccccc2)n1	-7	49*[inhibitor]	69	-5	-14	121	13	108
N#CC1=C(S)N(c2ccccc2)C(c2ccc(-c3cccc(Cl)c3)o2)NC1=O (configuration not stated)	-9	130*	101	-15	0	95	-7	100
